GDH-TPI inh: GDH-TPI coupled enzyme inhibition counter-screen. hit rate 1.2% among 360,000. inhibition, % at 4.8 µM. GDH-TPI coupled enzyme counterscreen, NADH absorbance; in the data active = inhibition above about 30%;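 note: 0% = DMSO wells and 100% = wells lacking the enzyme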
PriA SSB inh: blocks PriA binding to SSB C-terminal tail | AlphaScreen SSBct-PriA binding, biotinylated peptide | inhibition, % at 33 µM | hit rate 0.6% among 430,000 | AID 1272365; in the data active = inhibition mostly above about 37%, no sharp cut-off; inactive = mostly below about 20%;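 note: plate controls were negative control peptide for no effect and reference peptide for full effect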
Mtb betalactam: beta-lactam sensitization of Mtb H37Rv; inhibition, % at 25 µM; AID 434955; M. tuberculosis H37Rv growth with meropenem, percent inhibition; hit rate 0.27% among 330,000; call rule not given here;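 note: growth measured after seven days incubation then overnight dye step; 0% = bacteria only wells and 100% = bacteria with antibiotic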
Mtb UGM inh: inhibitors of M. tuberculosis UDP-galactopyranose mutase. hit rate 0.06% among 320,000. P9WIQ1. inhibition, % at 10 µM. purified UGM, fluorescence polarization probe displacement; in the data active = inhibition above about 10%, passing the limit was not always enough; inconclusive = no clear call, values can overlap the other calls
Target sequence (P9WIQ1 whole entry, looked up): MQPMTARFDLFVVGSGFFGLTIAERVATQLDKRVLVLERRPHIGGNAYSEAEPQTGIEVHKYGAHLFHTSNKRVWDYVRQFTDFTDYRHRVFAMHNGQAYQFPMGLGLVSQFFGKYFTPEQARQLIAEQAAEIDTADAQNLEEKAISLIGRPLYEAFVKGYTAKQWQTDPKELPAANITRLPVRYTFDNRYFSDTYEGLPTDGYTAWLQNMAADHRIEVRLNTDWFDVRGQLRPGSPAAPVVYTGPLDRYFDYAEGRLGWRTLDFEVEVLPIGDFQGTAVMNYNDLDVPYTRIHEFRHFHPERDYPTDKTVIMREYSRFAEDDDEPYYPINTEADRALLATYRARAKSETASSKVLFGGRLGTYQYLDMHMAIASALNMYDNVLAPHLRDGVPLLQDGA
Rv3671c inh: inhibits the M. tuberculosis serine protease Rv3671c; AID 2606; hit rate 0.048% among 320,000; inhibition, % at 5.96 µM; P9WHR9; in the data active = inhibition above about 38%;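 note: extracellular domain of Rv3671c used as enzyme; 0% = enzyme with DMSO and 100% = no enzyme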
FBA Mtb inh: inhibits M. tuberculosis FBA enzyme. inhibition, % at 1 µM. hit rate 2.3% among 360,000. purified M. tuberculosis FBA, fluorescence read-out; in the data active = inhibition above about 27%;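 note: 0% = vehicle and 100% = reference inhibitor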
An asterisk follows results filed as active; ! = a repeat was not active. Compounds with a hit are over-represented: about 3.2% of the library has one in this group of screens.

For CC(C)(C)OC(=O)COc1cc(O)c2c(=O)cc(-c3ccccc3)oc2c1 the results were GDH-TPI inh 5.8, PriA SSB inh -14.3, Mtb betalactam 72.1, Mtb UGM inh 2.7, Rv3671c inh -6.9 and FBA Mtb inh 5.3.
`CCc1ccc[n+](-c2[nH]c(=O)sc2/C=N/N=C(\[O-])c2cccnc2)c1` gave GDH-TPI inh 38.7*, Mtb betalactam -8.2, Mtb UGM inh -2.1, Rv3671c inh -2.2 and FBA Mtb inh -4.6.
Screening CN1CC2(Cc3c1ccc1ccccc31)C(=O)OC(C)(C)OC2=O returned GDH-TPI inh 7.3, PriA SSB inh -3.5, Mtb betalactam inconclusive, Mtb UGM inh 0.8, Rv3671c inh 3.6 and FBA Mtb inh active.
For CCN(C(=O)CN1C(=O)S/C(=C\c2ccccc2OC)C1=O)C1CCS(=O)(=O)C1 (centres undefined) the results were GDH-TPI inh 9.6, PriA SSB inh 4.7, Mtb betalactam 5.2, Mtb UGM inh -1.2, Rv3671c inh -2.6 and FBA Mtb inh -1.4.
`O=C(/C=C\c1ccccc1)NCC(=O)N/N=C/c1ccc(O)cc1O` gave GDH-TPI inh 29.6, Mtb betalactam 1.8, Mtb UGM inh -0.4, Rv3671c inh 4.9 and FBA Mtb inh 4.9.
Screening CCOC(=O)c1nn(-c2ccccc2)c(C(=O)OCC)c1N returned GDH-TPI inh 19.2, PriA SSB inh 4.1, Mtb betalactam 6.3, Mtb UGM inh -1.2, Rv3671c inh 3.1 and FBA Mtb inh active.
Screening COc1cccc(-c2cc(C(F)(F)F)c(C#N)c(=O)[nH]2)c1 returned GDH-TPI inh 5.7, PriA SSB inh -17.0, Mtb betalactam -4.1, Mtb UGM inh 1.7, Rv3671c inh -7.3 and FBA Mtb inh active.
Screening COc1cnc(-c2ccccn2)nc1N1CCOCC1 returned PriA SSB inh 156.0*.
CC(C)NC(=O)c1cc2c(-c3ccc(Cl)cc3)nn(C)c2s1 was read as GDH-TPI inh 2.4, PriA SSB inh -9.8, Mtb betalactam -1.3, Mtb UGM inh -0.8, Rv3671c inh -9.2 and FBA Mtb inh 12.1.
Screening COc1ccc(-c2ccc3oc(-c4ccc(OC)cc4)c(C#CCO)c3c2)cc1 returned GDH-TPI inh 31.5*, PriA SSB inh -1.2, Mtb betalactam 12.6, Mtb UGM inh 0.4, Rv3671c inh -7.8 and FBA Mtb inh 16.1.
`O=c1cc(-c2ccc(O)c(-c3c(O)cc(O)c4c(=O)cc(-c5ccc(O)cc5)oc34)c2)oc2cc(O)cc(O)c12` gave GDH-TPI inh 33.5*, PriA SSB inh 9.5, Mtb betalactam -8.4, Mtb UGM inh 1.4, Rv3671c inh -41.1 and FBA Mtb inh -1.2.
For CCCc1cc(=O)oc2cc(OCC(=O)NCCCN3CCOCC3)c(Cl)cc12 the results were GDH-TPI inh 20.0, PriA SSB inh -11.6, Mtb betalactam 4.2, Mtb UGM inh -1.2, Rv3671c inh 3.0 and FBA Mtb inh 12.1.
Screening Cc1cc(NC(=O)c2ccc(S(=O)(=O)N3CCCCC3C)cc2)on1 (centres undefined) returned PriA SSB inh 6.0.
C=CCn1c(SCC(=O)NCc2ccco2)nc2scc(-c3ccc(OC)cc3)c2c1=O was read as PriA SSB inh -20.0.
Screening CC(CCc1ccccc1)NC(=O)Nc1c[nH]c2ccccc12 (centres undefined) returned PriA SSB inh 39.0*.
For COc1ccc(OC)c(-c2cc(C(=O)NCC#CCOc3ccc4c(c3)OCO4)n(C)n2)c1 the results were PriA SSB inh 53.0*.
`COP(=O)(OC)c1nc(-c2ccc(C)cc2)oc1N1CCCCC1` gave GDH-TPI inh 16.2, PriA SSB inh 50.6*, Mtb betalactam 6.7, Mtb UGM inh 2.8, Rv3671c inh 3.2 and FBA Mtb inh active.
`COc1ccc(Cl)c2sc(N(CCN(C)C)C(=O)c3ccc4c(c3)OCCO4)nc12` gave GDH-TPI inh 6.5, PriA SSB inh 16.5, Mtb betalactam -11.4, Mtb UGM inh -0.4, Rv3671c inh 2.6 and FBA Mtb inh -0.9.
O=C1OCCN1C(=O)[C@H]1[C@H](c2ccc([N+](=O)[O-])cc2)C(c2ccccc2)=NN1c1ccc(Br)cc1 was read as GDH-TPI inh 1.8, PriA SSB inh 8.6 and FBA Mtb inh -1.4.
For COc1ccc(-n2c(=S)[nH]c3cc(C(=O)NCCCN4CCCC4=O)ccc3c2=O)cc1OC the results were GDH-TPI inh 7.7, PriA SSB inh -7.8, Mtb betalactam 15.1, Mtb UGM inh 5.8, Rv3671c inh -7.3 and FBA Mtb inh 0.2.
`CCCC1=NCCn2cccc21` gave GDH-TPI inh 4.6, PriA SSB inh -4.8, Mtb betalactam -11.6, Mtb UGM inh 0.7, Rv3671c inh -12.1 and FBA Mtb inh 1.4.
`COc1ccc(-c2cc(C(=O)N3CCCCCC3)c3cc(C)ccc3n2)cc1` gave GDH-TPI inh 10.9, PriA SSB inh 1.6, Mtb betalactam 86.7, Mtb UGM inh -0.7, Rv3671c inh -9.2 and FBA Mtb inh 152.9*.
Screening O=c1ccc2cc3ccoc3cc2o1 returned GDH-TPI inh 3.5, PriA SSB inh 9.2, Mtb betalactam -8.1, Mtb UGM inh 2.1, Rv3671c inh -1.4 and FBA Mtb inh 2.6.
`N#C/C(=C\c1ccc(O)cc1)C(=O)O` gave GDH-TPI inh 34.7*!, PriA SSB inh 2.5 and FBA Mtb inh -1.2.
CCN1CCN(c2cc(N3CCN(C(=O)c4ccco4)CC3)c3c4c(onc24)-c2ccccc2C3=O)CC1 was read as GDH-TPI inh 8.6, PriA SSB inh 76.2*, Mtb betalactam 73.9, Mtb UGM inh 2.1, Rv3671c inh 0.6 and FBA Mtb inh -2.3.
For CCn1c(SCC(=O)c2ccccc2)nc2sc3c(c2c1=O)CCN(C)C3 the results were GDH-TPI inh 18.5, PriA SSB inh 9.2, Mtb betalactam 59.7, Mtb UGM inh -1.9, Rv3671c inh 1.4 and FBA Mtb inh 18.9.
Screening NC(N)=Nc1ccc(C=C2C=Cc3ccccc32)cc1 returned GDH-TPI inh 28.0, PriA SSB inh 41.9* and FBA Mtb inh -1.9.
Cc1cccc(C(=O)N(Cc2cccnc2)c2nc3c(F)cccc3s2)c1 was read as PriA SSB inh -2.0.
`Cn1cc(C(=O)NN=C/C=C/c2ccccc2)ccc1=O` gave PriA SSB inh -2.4.
`COc1cccc(C2C(C(=O)Nc3ccccc3)=C(C)N=c3sc(=Cc4ccc(OCC(=O)O)cc4)c(=O)n32)c1` (centres undefined) gave PriA SSB inh -3.6.
Screening CCCCN(CC)CCCNC(=O)c1cc2c(-c3ccc(OC)c(OC)c3)nn(C)c2s1 returned GDH-TPI inh 11.2, PriA SSB inh 14.9, Mtb betalactam 1.0, Mtb UGM inh 0.6, Rv3671c inh 1.6 and FBA Mtb inh 2.9.
For COc1ccc2cc3cc(C(=O)NCC4COc5ccccc5O4)oc3nc2c1 (centres undefined) the results were GDH-TPI inh 30.4, PriA SSB inh -7.9, Mtb betalactam -3.5, Mtb UGM inh 1.6, Rv3671c inh 1.3 and FBA Mtb inh 152.1*.
Screening CCOP(=O)(OCC)c1nc(-c2cccc3ccccc23)oc1NCc1ccccc1 returned GDH-TPI inh 9.9, PriA SSB inh -3.6, Mtb betalactam 1.5, Mtb UGM inh -0.1, Rv3671c inh 5.0 and FBA Mtb inh active.
`Cc1nc2scc(C)n2c(=O)c1S(=O)(=O)NCc1ccccc1` gave GDH-TPI inh 37.9*, PriA SSB inh -1.0, Mtb betalactam -7.0, Mtb UGM inh 3.0, Rv3671c inh 5.3 and FBA Mtb inh 23.8.
